Screens from PubChem BioAssay.
An excerpt weighted towards active compounds, which were near 0.84% of everything screened.
SRC3 TRFRET art = TR-FRET detection interference compounds, artefact control for PPARgamma SRC-3 recruitment agonists, biochemical, TR-FRET ratio | TR-FRET artefact counter-screen, PPARgamma/SRC-3 format; stronger effect = higher value | TR-FRET ratio at 8 µM | hit rate 0.39% among 99,000
TR-FRET SRC-2 ct = TR-FRET signal artefacts, primary screen, artefact control for PPARgamma SRC-2 agonist project, biochemical | TR-FRET ratio at 8 µM | hit rate 0.4% among 200,000 | TR-FRET artefact counter-screen; stronger effect = higher value
SRC1 TRFRET art = TR-FRET detection interference compounds, primary screen, artefact control for PPARgamma SRC-1 recruitment agonists, biochemical, TR-FRET emission ratio; TR-FRET ratio at 8 µM; TR-FRET detection artefact counter-screen; stronger effect = higher value; AID 1051, 2008; hit rate 0.34% among 99,000; in the data active = TR-FRET ratio above about 2300
PPARg SRC-3 ag = PPARgamma agonists recruiting SRC-3 coactivator, primary screen, biochemical; Peroxisome proliferator-activated receptor gamma (Homo sapiens), P37231; biochemical PPARgamma/SRC-3 coactivator recruitment assay; activation, % at 8 µM; hit rate 0.26% among 200,000; in the data active = activation above about 23%;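 also: 0% = DMSO and 100% = reference agonist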
Target sequence (P37231 whole entry, looked up): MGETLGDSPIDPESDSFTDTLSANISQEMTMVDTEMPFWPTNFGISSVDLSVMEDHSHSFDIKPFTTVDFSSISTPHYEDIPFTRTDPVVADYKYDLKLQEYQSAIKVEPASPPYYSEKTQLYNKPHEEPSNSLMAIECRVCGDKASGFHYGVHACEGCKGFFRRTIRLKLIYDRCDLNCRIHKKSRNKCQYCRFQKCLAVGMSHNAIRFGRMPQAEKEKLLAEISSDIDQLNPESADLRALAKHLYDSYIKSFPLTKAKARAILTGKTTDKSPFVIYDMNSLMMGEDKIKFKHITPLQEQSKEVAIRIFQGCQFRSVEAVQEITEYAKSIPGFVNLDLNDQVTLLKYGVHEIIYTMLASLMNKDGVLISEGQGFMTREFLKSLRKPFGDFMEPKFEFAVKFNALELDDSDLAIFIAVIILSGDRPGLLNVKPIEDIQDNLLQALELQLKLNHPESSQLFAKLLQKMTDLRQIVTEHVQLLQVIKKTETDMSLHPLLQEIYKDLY
PPARg SRC-1 ag = PPARgamma agonists recruiting SRC-1 coactivator, primary screen, biochemical. Peroxisome proliferator-activated receptor gamma (Homo sapiens), P37231. PPARgamma-SRC-1 coactivator recruitment biochemical assay. activation, % at 8 µM. hit rate 0.41% among 200,000. AID 631, 2007; in the data active = activation above about 19%;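 also: 0% = DMSO and 100% = reference agonist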
PPARg SRC2 recr = agonists of PPARg-SRC-2 recruitment, primary screen, biochemical, HTS | hit rate 0.34% among 200,000 | Peroxisome proliferator-activated receptor gamma (Homo sapiens), P37231 | AID 1032, 2008 | activation, % at 8 µM | PPARgamma LBD-SRC-2 recruitment; in the data active = activation above about 22%;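 also: 0% = vehicle and 100% = reference agonist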
Starred values were filed as active, the others as inactive. Rule as the data show it, unless noted: active = TR-FRET ratio above about 2000; inactive = the rest.

For Cc1ccc(/C=N/N2CCN(c3ccc(Cl)cc3)CC2)o1 the results were TR-FRET SRC-2 ct 1514, PPARg SRC-3 ag -4, PPARg SRC-1 ag 11 and PPARg SRC2 recr 1.
`CCCCNC(=O)/C=C/c1ccc(S(=O)(=O)Nc2ccc(OC)cc2)cc1` gave SRC3 TRFRET art 1446, TR-FRET SRC-2 ct 1421, SRC1 TRFRET art 1886, PPARg SRC-3 ag 5, PPARg SRC-1 ag -1 and PPARg SRC2 recr 6.
For Cn1cccc1-c1nc2ccc(NC(=O)c3ccccc3)cc2[nH]1 the results were TR-FRET SRC-2 ct 1614, PPARg SRC-3 ag 7, PPARg SRC-1 ag 1 and PPARg SRC2 recr 26*.
Screening N/C(=N\OC(=O)COc1ccc(Br)cc1)c1cccnc1 returned SRC3 TRFRET art 1430, TR-FRET SRC-2 ct 1617, SRC1 TRFRET art 1675, PPARg SRC-3 ag 3, PPARg SRC-1 ag 8 and PPARg SRC2 recr -1.
Screening CCN(CC)C(=O)CSc1nc2ncccc2[nH]1 returned TR-FRET SRC-2 ct 1315, PPARg SRC-3 ag 32*, PPARg SRC-1 ag 6 and PPARg SRC2 recr 10.
Screening CCOc1ccccc1-n1c(C)nc2cc(C(=O)O)ccc21 returned SRC3 TRFRET art 1625, TR-FRET SRC-2 ct 1695, SRC1 TRFRET art 2322*, PPARg SRC-3 ag 5, PPARg SRC-1 ag 8 and PPARg SRC2 recr -3.
CCOC(=O)c1sc(=NC(=O)c2cccc(OC)c2)n(C)c1C was read as TR-FRET SRC-2 ct 1534, PPARg SRC-3 ag -5, PPARg SRC-1 ag 80* and PPARg SRC2 recr -1.
Cc1cccc(C(C)C)c1NC(=O)c1ccc(COc2ccc3c(C)cc(=O)oc3c2)cc1 was read as SRC3 TRFRET art 2221*, TR-FRET SRC-2 ct 2255*, SRC1 TRFRET art 2539*, PPARg SRC-3 ag 11, PPARg SRC-1 ag 14 and PPARg SRC2 recr 19.
`O=C(Cc1cccs1)Nc1ccc(-c2nnc(-c3ccccc3)o2)cc1` gave TR-FRET SRC-2 ct 1692, PPARg SRC-3 ag 3, PPARg SRC-1 ag 21* and PPARg SRC2 recr 11.
Cc1cccc(Cn2cc(SCC(=O)Nc3nccs3)c3ccccc32)c1 was read as TR-FRET SRC-2 ct 1694, PPARg SRC-3 ag 5, PPARg SRC-1 ag 2 and PPARg SRC2 recr 5.
`C=CCOc1cccc(C2C(C(=O)c3ccco3)=C(O)C(=O)N2CCN(CC)CC)c1` (stereo unspecified) gave TR-FRET SRC-2 ct 1590, PPARg SRC-3 ag 0, PPARg SRC-1 ag 8 and PPARg SRC2 recr 7.
For COc1cc(C(=O)N/N=c2/sc3ccccc3n2C)cc(OC)c1OC the results were SRC3 TRFRET art 1477, TR-FRET SRC-2 ct 1548, SRC1 TRFRET art 1686, PPARg SRC-3 ag 0, PPARg SRC-1 ag -3 and PPARg SRC2 recr 0.
`Cc1cc(NC(=O)c2cc(-c3ccc(C)s3)nc3ccccc23)no1` gave TR-FRET SRC-2 ct 1773, PPARg SRC-3 ag -1, PPARg SRC-1 ag -4 and PPARg SRC2 recr -3.
`CCc1ccc2oc(C(=O)Nc3ccc(S(N)(=O)=O)cc3)c(C)c2c1` gave SRC3 TRFRET art 1772, TR-FRET SRC-2 ct 1875, SRC1 TRFRET art 2324*, PPARg SRC-3 ag 3, PPARg SRC-1 ag 1 and PPARg SRC2 recr 8.
C=CCn1c(SCC(=O)NCc2ccc3c(c2)OCO3)nc2scc(-c3ccccc3)c2c1=O was read as TR-FRET SRC-2 ct 1974*, PPARg SRC-3 ag 2, PPARg SRC-1 ag 9 and PPARg SRC2 recr 5.
Screening Cc1cc(C)c(NC(=O)NC(=O)C(Cl)(Cl)Cl)c(C)c1 returned SRC3 TRFRET art 1442, TR-FRET SRC-2 ct 1390, SRC1 TRFRET art 1730, PPARg SRC-3 ag -3, PPARg SRC-1 ag -4 and PPARg SRC2 recr -3.
For CCc1cc2c(=O)c(-c3nc(C)cs3)c(CCCC(=O)O)oc2cc1O the results were SRC3 TRFRET art 1707, TR-FRET SRC-2 ct 1611, SRC1 TRFRET art 1835, PPARg SRC-3 ag 4, PPARg SRC-1 ag 4 and PPARg SRC2 recr 2.
For c1cc(CNC23CC4CC(CC(C4)C2)C3)ccn1 the results were SRC3 TRFRET art 1562, TR-FRET SRC-2 ct 1465, SRC1 TRFRET art 1532, PPARg SRC-3 ag 2, PPARg SRC-1 ag 9 and PPARg SRC2 recr 1.
Screening COC(=O)c1ccc(C(=O)OC)c(NC(=O)CCC(=O)O)c1 returned TR-FRET SRC-2 ct 1558, PPARg SRC-3 ag -7, PPARg SRC-1 ag 7 and PPARg SRC2 recr 3.
`COc1ccc(S(=O)(=O)Nc2c(F)cccc2F)cc1` gave SRC3 TRFRET art 1710, TR-FRET SRC-2 ct 2118*, SRC1 TRFRET art 1989, PPARg SRC-3 ag 5, PPARg SRC-1 ag 3 and PPARg SRC2 recr 22*.
Cc1[nH]c2ccccc2c1/C=N/Nc1nncn1N was read as SRC3 TRFRET art 1704, TR-FRET SRC-2 ct 1675, SRC1 TRFRET art 1975, PPARg SRC-3 ag 6, PPARg SRC-1 ag 4 and PPARg SRC2 recr 9.
C=CCC1Cc2c(Br)cccc2C(CC=C)N1 (stereo unspecified) was read as SRC3 TRFRET art 1570, TR-FRET SRC-2 ct 2035*, SRC1 TRFRET art 2057, PPARg SRC-3 ag 2, PPARg SRC-1 ag 3 and PPARg SRC2 recr 5.
Screening Cc1ccc(-c2ccc(/C=N/N3C(=O)C4C5C=CC(CC5)C4C3=O)o2)c([N+](=O)[O-])c1 (stereo unspecified) returned TR-FRET SRC-2 ct 1509, PPARg SRC-3 ag 8, PPARg SRC-1 ag 2 and PPARg SRC2 recr 6.
Screening Fc1ccc(-c2n[nH]c(=S)n2-c2ccc3c(c2)OCCO3)cc1 returned SRC3 TRFRET art 2239*, TR-FRET SRC-2 ct 1992*, SRC1 TRFRET art 2494*, PPARg SRC-3 ag 20, PPARg SRC-1 ag 19 and PPARg SRC2 recr 19.
For COc1ccc(NC(=O)COC(=O)C2CCC(C(C)(C)C)CC2)c([N+](=O)[O-])c1 (stereo unspecified) the results were SRC3 TRFRET art 1607, TR-FRET SRC-2 ct 1577, SRC1 TRFRET art 1942, PPARg SRC-3 ag 2, PPARg SRC-1 ag 4 and PPARg SRC2 recr -1.
`CCOc1ccc(Nc2nnc(Cc3ccc(OC)cc3)c(=O)[nH]2)cc1` gave SRC3 TRFRET art 1574, TR-FRET SRC-2 ct 1570, SRC1 TRFRET art 1663, PPARg SRC-3 ag 2, PPARg SRC-1 ag 4 and PPARg SRC2 recr 6.
